Tests used:
Assay in all cases: log2 ratio of Biotin-Ahx-Ub-VS probe labelling (fragment/DMSO); higher = less target engagement (more negative = stronger competition), active = hit call of the paper (q ≤ 0.05, log2 ratio ≤ -1)
Conditions in all cases: compound concentration: 200 uM; treatment time: 3 h
ALG13 = target: T1, ALG13 (UniProt Q9NP73)
T1 sequence (whole entry): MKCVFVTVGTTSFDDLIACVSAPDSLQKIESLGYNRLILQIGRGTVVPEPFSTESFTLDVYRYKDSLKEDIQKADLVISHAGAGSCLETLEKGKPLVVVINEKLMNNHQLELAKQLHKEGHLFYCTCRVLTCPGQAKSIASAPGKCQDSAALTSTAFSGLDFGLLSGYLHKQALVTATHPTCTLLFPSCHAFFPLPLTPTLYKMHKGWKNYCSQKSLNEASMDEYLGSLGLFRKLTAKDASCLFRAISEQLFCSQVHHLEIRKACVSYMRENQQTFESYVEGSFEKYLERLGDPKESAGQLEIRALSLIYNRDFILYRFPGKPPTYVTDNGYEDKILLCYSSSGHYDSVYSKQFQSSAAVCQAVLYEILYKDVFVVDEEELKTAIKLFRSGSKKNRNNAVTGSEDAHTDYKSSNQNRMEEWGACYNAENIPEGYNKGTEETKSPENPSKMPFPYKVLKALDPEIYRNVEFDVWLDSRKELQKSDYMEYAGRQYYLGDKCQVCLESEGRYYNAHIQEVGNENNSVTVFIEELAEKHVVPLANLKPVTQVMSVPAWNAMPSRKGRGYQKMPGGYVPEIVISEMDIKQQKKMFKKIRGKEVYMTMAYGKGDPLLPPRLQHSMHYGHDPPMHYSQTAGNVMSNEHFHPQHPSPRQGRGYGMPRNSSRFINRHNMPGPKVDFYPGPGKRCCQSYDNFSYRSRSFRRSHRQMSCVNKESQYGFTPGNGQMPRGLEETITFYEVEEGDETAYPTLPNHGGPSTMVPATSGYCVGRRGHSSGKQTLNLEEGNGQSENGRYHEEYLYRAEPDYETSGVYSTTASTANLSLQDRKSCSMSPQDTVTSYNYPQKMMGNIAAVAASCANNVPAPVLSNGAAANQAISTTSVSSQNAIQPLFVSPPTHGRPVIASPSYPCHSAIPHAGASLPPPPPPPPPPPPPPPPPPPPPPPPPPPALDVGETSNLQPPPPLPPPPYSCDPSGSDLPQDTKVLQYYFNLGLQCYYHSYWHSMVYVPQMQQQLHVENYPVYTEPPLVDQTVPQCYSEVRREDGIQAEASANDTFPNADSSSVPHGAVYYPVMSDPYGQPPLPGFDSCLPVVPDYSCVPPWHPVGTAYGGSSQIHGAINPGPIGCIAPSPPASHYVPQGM
Outline: (§1)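 HEK293T lysate, 495 µg per sample in Tris/CHAPS/IGEPAL buffer with protease inhibitors, was treated in triplicate with fragment at 200 µM or vehicle for 3 h and then with Biotin-Ahx-Ub-VS at 0.5 µM final for 1 h. Labelled DUBs were NeutrAvidin-enriched, digested with LysC and trypsin, and run by diaPASEF LC-MS/MS. Spectronaut label-free quantities were global-median-normalised, and values are average log2 fragment/vehicle ratios by unpaired t-test on proteins with ≥2 unique peptides.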

ATXN3 = ATXN3 (UniProt P54252)
Outline: as §1

BAP1 = target: T2, BAP1 (UniProt Q92560)
T2 sequence (whole entry): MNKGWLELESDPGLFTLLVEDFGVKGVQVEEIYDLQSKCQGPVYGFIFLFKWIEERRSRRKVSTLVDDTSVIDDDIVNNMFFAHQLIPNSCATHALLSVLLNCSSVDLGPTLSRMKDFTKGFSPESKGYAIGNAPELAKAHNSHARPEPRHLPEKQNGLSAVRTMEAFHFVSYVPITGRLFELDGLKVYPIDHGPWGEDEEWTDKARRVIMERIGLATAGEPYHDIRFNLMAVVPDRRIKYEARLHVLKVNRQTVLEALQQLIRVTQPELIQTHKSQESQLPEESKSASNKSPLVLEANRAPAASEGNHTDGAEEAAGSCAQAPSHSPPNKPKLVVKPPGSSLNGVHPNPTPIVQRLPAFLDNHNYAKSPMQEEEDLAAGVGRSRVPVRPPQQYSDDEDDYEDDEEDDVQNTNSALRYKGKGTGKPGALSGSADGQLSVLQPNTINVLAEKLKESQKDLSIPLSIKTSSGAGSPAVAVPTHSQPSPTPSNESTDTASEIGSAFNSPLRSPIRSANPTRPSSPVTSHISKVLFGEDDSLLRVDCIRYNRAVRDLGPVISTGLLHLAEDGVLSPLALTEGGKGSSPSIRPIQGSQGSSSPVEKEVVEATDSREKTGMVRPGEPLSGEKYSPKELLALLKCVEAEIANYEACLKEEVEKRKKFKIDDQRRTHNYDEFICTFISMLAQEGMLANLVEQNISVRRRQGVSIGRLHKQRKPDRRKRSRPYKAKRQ
Outline: as §1

EIF3F = EIF3F (UniProt O00303)
Outline: as §1

EIF3H = EIF3H (UniProt O15372)
Outline: as §1

FAM105A = target: T3, FAM105A (UniProt Q9NUU6)
T3 sequence (whole entry): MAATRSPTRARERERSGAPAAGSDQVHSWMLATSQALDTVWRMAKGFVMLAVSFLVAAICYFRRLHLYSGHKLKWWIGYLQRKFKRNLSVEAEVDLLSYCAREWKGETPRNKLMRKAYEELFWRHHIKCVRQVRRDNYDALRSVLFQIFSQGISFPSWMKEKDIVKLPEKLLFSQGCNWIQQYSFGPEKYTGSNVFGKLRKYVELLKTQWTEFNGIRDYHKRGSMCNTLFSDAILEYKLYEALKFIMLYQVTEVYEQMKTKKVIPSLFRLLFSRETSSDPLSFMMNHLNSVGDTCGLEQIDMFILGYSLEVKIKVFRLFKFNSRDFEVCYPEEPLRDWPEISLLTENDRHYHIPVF
Outline: as §1

OTUB1 = OTUB1 (UniProt Q96FW1)
Outline: as §1

OTUD4 = target: T4, OTUD4 (UniProt Q01804)
T4 sequence (whole entry): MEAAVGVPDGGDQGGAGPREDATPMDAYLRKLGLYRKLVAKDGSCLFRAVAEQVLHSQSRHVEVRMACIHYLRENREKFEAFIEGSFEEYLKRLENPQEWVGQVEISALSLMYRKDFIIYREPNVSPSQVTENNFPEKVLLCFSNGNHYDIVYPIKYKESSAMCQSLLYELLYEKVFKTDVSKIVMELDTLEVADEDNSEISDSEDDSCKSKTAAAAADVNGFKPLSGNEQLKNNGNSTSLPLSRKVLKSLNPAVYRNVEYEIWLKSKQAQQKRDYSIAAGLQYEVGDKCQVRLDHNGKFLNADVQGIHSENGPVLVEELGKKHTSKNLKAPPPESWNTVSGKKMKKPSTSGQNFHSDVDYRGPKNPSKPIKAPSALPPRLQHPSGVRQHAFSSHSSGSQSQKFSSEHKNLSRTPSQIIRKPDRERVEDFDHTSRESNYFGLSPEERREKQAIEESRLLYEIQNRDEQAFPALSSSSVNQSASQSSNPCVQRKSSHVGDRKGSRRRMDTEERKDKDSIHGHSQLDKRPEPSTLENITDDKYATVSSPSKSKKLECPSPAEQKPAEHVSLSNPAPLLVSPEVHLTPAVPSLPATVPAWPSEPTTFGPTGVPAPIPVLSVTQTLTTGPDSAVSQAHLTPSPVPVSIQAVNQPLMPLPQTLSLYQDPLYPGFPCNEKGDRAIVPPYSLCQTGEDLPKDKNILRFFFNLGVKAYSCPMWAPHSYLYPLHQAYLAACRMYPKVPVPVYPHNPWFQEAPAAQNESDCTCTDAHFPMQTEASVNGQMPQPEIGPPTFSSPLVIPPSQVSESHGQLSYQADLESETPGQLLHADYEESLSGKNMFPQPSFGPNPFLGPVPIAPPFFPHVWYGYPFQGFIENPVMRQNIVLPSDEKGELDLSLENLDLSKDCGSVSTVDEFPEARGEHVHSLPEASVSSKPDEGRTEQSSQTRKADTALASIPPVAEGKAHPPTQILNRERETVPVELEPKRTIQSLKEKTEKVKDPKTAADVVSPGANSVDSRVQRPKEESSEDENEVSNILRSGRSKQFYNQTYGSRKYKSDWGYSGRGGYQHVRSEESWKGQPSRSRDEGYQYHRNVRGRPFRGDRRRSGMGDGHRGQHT
Outline: as §1

OTUD5 = target: T5, OTUD5 (UniProt Q96G74)
T5 sequence (whole entry): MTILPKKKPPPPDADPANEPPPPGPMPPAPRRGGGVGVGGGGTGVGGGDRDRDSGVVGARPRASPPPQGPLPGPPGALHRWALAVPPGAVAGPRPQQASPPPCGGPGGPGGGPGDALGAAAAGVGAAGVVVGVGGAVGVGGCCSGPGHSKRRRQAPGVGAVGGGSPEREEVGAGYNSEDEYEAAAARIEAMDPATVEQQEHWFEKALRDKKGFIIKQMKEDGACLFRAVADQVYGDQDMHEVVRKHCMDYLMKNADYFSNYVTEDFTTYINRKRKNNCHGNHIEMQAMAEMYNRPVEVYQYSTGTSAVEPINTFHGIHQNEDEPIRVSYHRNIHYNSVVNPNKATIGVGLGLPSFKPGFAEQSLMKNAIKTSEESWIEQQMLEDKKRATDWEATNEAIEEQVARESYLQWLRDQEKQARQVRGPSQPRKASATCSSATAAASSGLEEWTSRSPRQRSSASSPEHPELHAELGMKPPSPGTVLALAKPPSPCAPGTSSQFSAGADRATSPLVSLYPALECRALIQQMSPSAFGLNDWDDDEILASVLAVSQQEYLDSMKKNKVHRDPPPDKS
Outline: as §1

Measured: log2 ratio of Biotin-Ahx-Ub-VS probe labelling

Chain of OTUB1 (Q96FW1 whole entry): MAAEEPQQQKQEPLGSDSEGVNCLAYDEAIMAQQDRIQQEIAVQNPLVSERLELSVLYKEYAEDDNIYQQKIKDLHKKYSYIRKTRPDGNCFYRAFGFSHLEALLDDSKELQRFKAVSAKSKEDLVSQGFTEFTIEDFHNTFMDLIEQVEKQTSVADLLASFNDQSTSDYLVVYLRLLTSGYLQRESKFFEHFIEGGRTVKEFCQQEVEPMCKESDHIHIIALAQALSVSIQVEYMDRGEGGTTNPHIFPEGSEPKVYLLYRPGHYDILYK
Chain of ATXN3 (P54252 whole entry): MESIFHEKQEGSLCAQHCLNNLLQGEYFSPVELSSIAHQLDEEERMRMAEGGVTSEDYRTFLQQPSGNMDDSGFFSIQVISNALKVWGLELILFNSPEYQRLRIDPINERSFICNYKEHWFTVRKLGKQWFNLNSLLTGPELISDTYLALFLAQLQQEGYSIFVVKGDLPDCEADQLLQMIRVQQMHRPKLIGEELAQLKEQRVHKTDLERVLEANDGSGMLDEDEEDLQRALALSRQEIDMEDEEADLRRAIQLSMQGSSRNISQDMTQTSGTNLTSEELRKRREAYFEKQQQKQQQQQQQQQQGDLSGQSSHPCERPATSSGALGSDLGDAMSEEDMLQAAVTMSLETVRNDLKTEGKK
Chain of EIF3F (O00303 whole entry): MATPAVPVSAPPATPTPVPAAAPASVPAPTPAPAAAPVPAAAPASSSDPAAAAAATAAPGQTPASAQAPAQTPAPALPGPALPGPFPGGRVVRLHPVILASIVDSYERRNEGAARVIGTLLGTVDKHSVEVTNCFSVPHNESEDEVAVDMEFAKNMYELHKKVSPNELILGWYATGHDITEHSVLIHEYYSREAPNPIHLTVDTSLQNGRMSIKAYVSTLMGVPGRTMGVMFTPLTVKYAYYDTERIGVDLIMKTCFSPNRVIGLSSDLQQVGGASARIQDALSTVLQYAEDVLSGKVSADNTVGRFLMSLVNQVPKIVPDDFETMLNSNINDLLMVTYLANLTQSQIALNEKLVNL
Chain of EIF3H (O15372 whole entry): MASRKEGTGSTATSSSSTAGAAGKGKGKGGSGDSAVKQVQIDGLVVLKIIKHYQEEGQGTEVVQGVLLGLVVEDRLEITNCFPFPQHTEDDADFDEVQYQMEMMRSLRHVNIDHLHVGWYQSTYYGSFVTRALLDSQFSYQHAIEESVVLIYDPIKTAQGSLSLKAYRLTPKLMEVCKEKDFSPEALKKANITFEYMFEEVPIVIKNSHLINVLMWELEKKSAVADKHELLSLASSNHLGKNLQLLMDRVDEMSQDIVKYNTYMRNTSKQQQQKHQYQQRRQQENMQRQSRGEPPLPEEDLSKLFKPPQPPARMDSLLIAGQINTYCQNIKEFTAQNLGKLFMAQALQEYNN

O=C(CCl)NCCC1=CCCCC1
inactive: ALG13 0.121 | ATXN3 -0.135 | BAP1 -0.56 | EIF3F -0.0695 | EIF3H 0.0525 | FAM105A -0.125 | OTUB1 0.147 | OTUD4 -0.135 | OTUD5 -0.0425

COc1cc(Cl)c(C)cc1NC(=O)CCl
active: BAP1 -2.01
inactive: ALG13 -0.216 | ATXN3 -0.37 | EIF3F 0.0292 | EIF3H -0.06 | FAM105A 0.159 | OTUB1 -0.0736 | OTUD4 -0.51 | OTUD5 -0.644

O=C(CCl)N1CCc2[nH]c3ccccc3c2C1
active: OTUD5 -1.55
inactive: ALG13 -0.37 | ATXN3 -0.343 | BAP1 -0.875 | EIF3F -0.00281 | EIF3H 0.231 | FAM105A 0.0311 | OTUB1 -0.167 | OTUD4 -0.657

O=C(CCl)N1c2ccccc2NC(=O)C12CCCC2
inactive: ALG13 -0.0909 | ATXN3 -0.311 | BAP1 -0.609 | EIF3F -0.0311 | EIF3H 0.277 | FAM105A 0.141 | OTUB1 -0.478 | OTUD4 -0.196 | OTUD5 -0.711

Reference: the supplement of paper PMC11732987, “Enantioselective OTUD7B fragment discovery through chemoproteomics screening and high-throughput optimisation” (Communications Chemistry, 2025)
